Reference: the supplement of paper PMC10849652
The full data set covers some 7,900 targets. This sample favours those with a hit. About 0.6% of all pairs of compound and target were hits.

Compound: Cc1cc(Nc2cc(CN3CCOCC3)c3nc(C)c(Cc4ccc(Cl)cc4F)n3n2)n[nH]1 [gandotinib]
Experiment: log2 fold change, soluble protein after heating vs DMSO (PISA); higher = thermal stabilisation; K562 cells, 10 uM, 30 min; active = over 0.2 and 3.5 SD of the protein, either way, in both replicates (recomputed)
Procedure, shortened: (§1)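 Soluble protein was defined as the supernatant after 21,000xg for 90 min. It came from K562 cells at 2×10^6 cells/mL given 10 μM compound for 30 min, heated in aliquots for 3 min across 48°C-58°C, pooled, and extracted in PBS with 0.5% NP-40 at 4°C, and was quantified by TMTpro 16plex LC-MS/MS with equalised channel sums. Thermal stability against control samples, from duplicates, is reported as log2 fold change.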

Chain of UniProt Q5U3C3 (Q5U3C3 whole entry, looked up): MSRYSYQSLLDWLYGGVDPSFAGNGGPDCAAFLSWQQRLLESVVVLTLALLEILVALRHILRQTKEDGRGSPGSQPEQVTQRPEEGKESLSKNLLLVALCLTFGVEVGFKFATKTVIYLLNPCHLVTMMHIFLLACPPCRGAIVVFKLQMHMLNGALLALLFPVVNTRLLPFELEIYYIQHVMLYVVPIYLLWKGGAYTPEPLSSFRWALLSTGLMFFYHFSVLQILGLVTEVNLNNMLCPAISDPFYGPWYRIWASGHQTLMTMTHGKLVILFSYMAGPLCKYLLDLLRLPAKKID
Chain of UniProt Q9Y4E8 (Q9Y4E8 whole entry, looked up): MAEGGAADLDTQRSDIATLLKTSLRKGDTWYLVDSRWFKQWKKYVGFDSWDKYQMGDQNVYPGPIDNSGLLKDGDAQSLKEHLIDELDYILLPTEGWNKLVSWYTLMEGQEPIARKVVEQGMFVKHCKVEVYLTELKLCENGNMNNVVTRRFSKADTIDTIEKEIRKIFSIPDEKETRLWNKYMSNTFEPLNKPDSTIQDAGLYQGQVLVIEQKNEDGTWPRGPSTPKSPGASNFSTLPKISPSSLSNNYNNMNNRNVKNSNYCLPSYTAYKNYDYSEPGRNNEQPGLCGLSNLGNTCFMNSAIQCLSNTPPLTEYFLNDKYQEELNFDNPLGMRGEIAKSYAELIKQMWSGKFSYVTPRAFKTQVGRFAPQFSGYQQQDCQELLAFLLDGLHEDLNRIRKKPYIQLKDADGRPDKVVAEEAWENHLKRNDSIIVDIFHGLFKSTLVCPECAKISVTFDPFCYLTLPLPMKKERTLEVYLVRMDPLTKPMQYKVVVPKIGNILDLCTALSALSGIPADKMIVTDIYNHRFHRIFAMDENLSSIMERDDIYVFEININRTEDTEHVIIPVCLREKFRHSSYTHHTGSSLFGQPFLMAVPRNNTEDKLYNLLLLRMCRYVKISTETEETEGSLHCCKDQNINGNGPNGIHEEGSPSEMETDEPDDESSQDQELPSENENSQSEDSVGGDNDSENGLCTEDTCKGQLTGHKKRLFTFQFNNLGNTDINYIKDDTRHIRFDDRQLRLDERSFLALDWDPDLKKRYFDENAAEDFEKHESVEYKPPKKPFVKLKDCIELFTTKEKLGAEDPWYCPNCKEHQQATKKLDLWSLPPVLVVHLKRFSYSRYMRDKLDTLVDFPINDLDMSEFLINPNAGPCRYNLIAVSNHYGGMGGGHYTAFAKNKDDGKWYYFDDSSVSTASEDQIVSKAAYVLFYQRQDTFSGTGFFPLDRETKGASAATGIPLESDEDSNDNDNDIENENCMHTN
Chain of UniProt P21796 (P21796 whole entry, looked up): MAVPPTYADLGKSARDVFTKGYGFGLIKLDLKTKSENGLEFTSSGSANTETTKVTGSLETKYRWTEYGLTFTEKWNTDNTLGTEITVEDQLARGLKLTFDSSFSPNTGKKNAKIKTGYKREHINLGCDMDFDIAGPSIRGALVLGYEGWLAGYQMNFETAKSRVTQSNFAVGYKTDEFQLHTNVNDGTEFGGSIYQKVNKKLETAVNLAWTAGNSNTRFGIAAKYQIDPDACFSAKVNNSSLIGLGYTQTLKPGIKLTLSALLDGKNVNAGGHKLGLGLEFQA
Chain of UniProt Q9UHP3 (Q9UHP3 whole entry, looked up): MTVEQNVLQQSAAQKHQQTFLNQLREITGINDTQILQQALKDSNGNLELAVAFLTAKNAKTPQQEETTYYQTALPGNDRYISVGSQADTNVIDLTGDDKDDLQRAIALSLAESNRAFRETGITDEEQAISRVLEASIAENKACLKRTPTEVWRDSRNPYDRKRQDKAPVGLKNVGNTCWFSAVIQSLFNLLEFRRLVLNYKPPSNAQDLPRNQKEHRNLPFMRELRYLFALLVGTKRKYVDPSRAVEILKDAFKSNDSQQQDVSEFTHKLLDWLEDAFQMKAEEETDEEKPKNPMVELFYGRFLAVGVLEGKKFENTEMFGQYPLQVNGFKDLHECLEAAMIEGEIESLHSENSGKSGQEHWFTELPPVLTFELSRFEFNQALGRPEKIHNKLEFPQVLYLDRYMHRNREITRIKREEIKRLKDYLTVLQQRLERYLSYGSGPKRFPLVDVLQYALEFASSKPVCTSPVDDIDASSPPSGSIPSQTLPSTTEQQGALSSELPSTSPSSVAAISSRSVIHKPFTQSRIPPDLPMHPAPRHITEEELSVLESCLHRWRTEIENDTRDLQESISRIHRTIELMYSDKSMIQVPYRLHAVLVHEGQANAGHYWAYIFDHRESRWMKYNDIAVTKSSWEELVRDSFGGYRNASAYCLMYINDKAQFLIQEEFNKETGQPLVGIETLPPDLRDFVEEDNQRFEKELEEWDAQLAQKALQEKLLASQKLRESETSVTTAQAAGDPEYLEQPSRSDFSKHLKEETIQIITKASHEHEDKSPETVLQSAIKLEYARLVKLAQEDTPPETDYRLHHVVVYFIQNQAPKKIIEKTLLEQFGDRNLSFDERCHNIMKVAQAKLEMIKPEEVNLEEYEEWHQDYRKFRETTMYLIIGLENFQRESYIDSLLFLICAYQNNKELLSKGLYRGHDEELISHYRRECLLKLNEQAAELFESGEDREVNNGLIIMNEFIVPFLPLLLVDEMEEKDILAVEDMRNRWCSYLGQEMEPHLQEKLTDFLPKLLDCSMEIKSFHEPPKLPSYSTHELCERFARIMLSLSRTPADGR
Chain of UniProt P13010 (P13010 whole entry, looked up): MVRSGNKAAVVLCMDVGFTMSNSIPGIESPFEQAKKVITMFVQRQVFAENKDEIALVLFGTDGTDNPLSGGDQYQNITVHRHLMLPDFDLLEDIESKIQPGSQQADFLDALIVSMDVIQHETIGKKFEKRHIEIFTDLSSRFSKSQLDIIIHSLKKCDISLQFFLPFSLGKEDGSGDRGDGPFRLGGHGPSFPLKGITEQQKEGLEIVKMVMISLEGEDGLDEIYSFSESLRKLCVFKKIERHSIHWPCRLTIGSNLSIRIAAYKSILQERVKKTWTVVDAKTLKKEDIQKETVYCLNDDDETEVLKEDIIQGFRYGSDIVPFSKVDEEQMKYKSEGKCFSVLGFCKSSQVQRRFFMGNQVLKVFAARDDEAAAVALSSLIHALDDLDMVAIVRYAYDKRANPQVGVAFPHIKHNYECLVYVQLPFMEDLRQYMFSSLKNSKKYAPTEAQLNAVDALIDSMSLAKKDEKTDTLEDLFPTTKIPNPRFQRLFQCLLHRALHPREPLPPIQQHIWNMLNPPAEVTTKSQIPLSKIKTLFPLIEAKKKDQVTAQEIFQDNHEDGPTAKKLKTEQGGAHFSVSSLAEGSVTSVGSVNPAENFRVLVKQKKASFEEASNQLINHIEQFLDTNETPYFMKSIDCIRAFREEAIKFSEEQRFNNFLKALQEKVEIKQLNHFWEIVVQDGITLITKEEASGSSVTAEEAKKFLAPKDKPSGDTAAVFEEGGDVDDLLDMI
Chain of UniProt O00220 (O00220 whole entry, looked up): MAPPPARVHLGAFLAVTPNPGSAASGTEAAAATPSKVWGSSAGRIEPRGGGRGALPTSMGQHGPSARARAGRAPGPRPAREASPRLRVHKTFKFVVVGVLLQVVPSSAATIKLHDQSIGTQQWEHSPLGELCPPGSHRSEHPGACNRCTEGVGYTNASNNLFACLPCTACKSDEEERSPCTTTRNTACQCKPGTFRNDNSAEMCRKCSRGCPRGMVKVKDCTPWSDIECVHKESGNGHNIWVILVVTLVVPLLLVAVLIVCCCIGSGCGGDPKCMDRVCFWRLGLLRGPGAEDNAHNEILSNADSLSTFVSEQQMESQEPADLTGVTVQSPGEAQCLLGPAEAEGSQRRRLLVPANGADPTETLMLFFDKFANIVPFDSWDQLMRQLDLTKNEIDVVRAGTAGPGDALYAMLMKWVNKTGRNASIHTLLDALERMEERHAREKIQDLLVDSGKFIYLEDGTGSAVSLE
Chain of UniProt O14980 (O14980 whole entry, looked up): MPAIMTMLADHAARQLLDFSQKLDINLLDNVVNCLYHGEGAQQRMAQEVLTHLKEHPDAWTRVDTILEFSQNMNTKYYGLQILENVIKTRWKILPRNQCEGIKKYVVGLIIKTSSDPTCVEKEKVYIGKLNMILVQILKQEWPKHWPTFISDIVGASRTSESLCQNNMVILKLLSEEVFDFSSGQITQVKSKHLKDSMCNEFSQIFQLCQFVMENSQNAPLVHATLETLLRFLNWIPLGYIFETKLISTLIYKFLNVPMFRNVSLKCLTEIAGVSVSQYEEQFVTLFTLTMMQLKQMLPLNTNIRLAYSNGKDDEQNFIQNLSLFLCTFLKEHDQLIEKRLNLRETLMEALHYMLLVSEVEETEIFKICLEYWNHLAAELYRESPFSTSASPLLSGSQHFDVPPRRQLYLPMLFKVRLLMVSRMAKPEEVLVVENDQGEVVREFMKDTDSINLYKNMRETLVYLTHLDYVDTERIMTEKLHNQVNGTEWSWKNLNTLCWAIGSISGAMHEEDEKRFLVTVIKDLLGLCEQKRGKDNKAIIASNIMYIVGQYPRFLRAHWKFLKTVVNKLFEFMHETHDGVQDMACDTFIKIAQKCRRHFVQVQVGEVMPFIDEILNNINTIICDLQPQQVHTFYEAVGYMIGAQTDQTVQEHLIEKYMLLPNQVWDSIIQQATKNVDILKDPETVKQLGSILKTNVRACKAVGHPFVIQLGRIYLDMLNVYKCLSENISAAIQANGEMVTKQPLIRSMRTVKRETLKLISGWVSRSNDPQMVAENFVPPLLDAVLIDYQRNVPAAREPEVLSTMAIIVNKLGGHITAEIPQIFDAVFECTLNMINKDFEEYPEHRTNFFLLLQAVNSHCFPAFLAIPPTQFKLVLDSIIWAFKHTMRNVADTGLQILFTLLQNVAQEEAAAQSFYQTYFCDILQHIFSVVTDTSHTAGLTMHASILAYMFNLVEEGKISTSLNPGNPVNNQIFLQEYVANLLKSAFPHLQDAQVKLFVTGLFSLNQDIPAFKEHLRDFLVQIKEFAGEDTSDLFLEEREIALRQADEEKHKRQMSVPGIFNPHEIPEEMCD
Chain of UniProt P02585 (P02585 whole entry, looked up): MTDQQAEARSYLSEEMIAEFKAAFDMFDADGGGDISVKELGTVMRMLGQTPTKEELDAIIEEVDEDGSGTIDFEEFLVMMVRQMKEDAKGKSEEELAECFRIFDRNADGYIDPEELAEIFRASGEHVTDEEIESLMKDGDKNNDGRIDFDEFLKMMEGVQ

Row | Target | log2 fold change
1 | TSG101 (UniProt Q99816) | -0.024 (inactive)
2 | VTA1 (UniProt Q9NP79) | -0.127 (inactive)
3 | VDAC1 (UniProt P21796) | 0.017 (inactive)
4 | WASHC2C, A0A096LPC5 | 0.189 (inactive)
5 | VTI1B (UniProt Q9UEU0) | 0.039 (inactive)
6 | UBE2Q1 (UniProt Q7Z7E8) | -0.196 (inactive)
7 | TMEM106B (UniProt Q9NUM4) | -0.021 (inactive)
8 | TMEM164 (UniProt Q5U3C3) | -0.204 (inactive)
9 | USP48 isoform 8 (UniProt Q86UV5) | -0.197 (inactive)
10 | USP15 (UniProt Q9Y4E8) | -0.043 (inactive)
11 | UFD1 isoform 1 (UniProt Q92890) | -0.099 (inactive)
12 | WDR46 (UniProt O15213) | 0.27 (inactive)
13 | USP14 (UniProt P54578) | -0.078 (inactive)
14 | XPNPEP3 (UniProt Q9NQH7) | -0.033 (inactive)
15 | UCHL5 (UniProt Q9Y5K5) | -0.116 (inactive)
16 | VPS16 (UniProt Q9H269) | -0.163 (inactive)
17 | VAMP7 (UniProt P51809) | -0.026 (inactive)
18 | XPO1 (UniProt O14980) | -0.223 (inactive)

Row | Target | log2 fold change
19 | TNFRSF10A (UniProt O00220) | 0.019 (inactive)
20 | UBLCP1 (UniProt Q8WVY7) | -0.06 (inactive)
21 | TMEM189-UBE2V1 (UniProt I3L0A0) | 0.007 (inactive)
22 | WASH2P (UniProt Q6VEQ5) | -0.03 (inactive)
23 | VTI1A (UniProt Q96AJ9) | 0.046 (inactive)
24 | TNNC2 (UniProt P02585) | 0.078 (inactive)
25 | TMEM223 (UniProt A0PJW6) | -0.14 (inactive)
26 | U2AF1 isoform 2 (UniProt Q01081) | -0.005 (inactive)
27 | XRCC5 (UniProt P13010) | -0.001 (inactive)
28 | TNPO1 (UniProt Q92973) | -0.128 (inactive)
29 | VPS52 (UniProt Q8N1B4) | -0.122 (inactive)
30 | TMEM263 (UniProt Q8WUH6) | -0.385 (inactive)
31 | USP25 isoform 3 (UniProt Q9UHP3) | -0.024 (inactive)
32 | VPS50 (UniProt Q96JG6) | -0.066 (inactive)
33 | UBAP1 isoform 4 (UniProt Q9NZ09) | 0.009 (inactive)
34 | TNPO2 (UniProt O14787) | -0.059 (inactive)
35 | VPS18 (UniProt Q9P253) | -0.041 (inactive)
36 | TRIM28 (UniProt Q13263) | -0.033 (inactive)

Compound: Cc1cc(Nc2cc(N3CCN(C)CC3)nc(Sc3ccc(NC(=O)C4CC4)cc3)n2)n[nH]1 [tozasertib]
Experiment: as above
Procedure, shortened: as §1

Row | Target | log2 fold change
37 | TSG101 (UniProt Q99816) | 0.032 (inactive)
38 | VTA1 (UniProt Q9NP79) | 0.004 (inactive)
39 | VDAC1 (UniProt P21796) | 0 (inactive)
40 | WASHC2C, A0A096LPC5 | 0.007 (inactive)
41 | VTI1B (UniProt Q9UEU0) | 0.005 (inactive)
42 | UBE2Q1 (UniProt Q7Z7E8) | 0.036 (inactive)
43 | TMEM106B (UniProt Q9NUM4) | -0.073 (inactive)
44 | TMEM164 (UniProt Q5U3C3) | 0.031 (inactive)
45 | USP48 isoform 8 (UniProt Q86UV5) | 0.334 (inactive)
46 | USP15 (UniProt Q9Y4E8) | 0.056 (inactive)
47 | UFD1 isoform 1 (UniProt Q92890) | -0.027 (inactive)
48 | WDR46 (UniProt O15213) | 0.068 (inactive)
49 | USP14 (UniProt P54578) | -0.002 (inactive)
50 | XPNPEP3 (UniProt Q9NQH7) | -0.034 (inactive)
51 | UCHL5 (UniProt Q9Y5K5) | 0.036 (inactive)
52 | VPS16 (UniProt Q9H269) | 0.033 (inactive)
53 | VAMP7 (UniProt P51809) | 0.005 (inactive)
54 | XPO1 (UniProt O14980) | 0.027 (inactive)

Row | Target | log2 fold change
55 | TNFRSF10A (UniProt O00220) | -0.024 (inactive)
56 | UBLCP1 (UniProt Q8WVY7) | 0.045 (inactive)
57 | TMEM189-UBE2V1 (UniProt I3L0A0) | -0.009 (inactive)
58 | WASH2P (UniProt Q6VEQ5) | -0.071 (inactive)
59 | VTI1A (UniProt Q96AJ9) | 0.038 (inactive)
60 | TNNC2 (UniProt P02585) | -1.1 (active)
61 | TMEM223 (UniProt A0PJW6) | 0.061 (inactive)
62 | U2AF1 isoform 2 (UniProt Q01081) | 0.05 (inactive)
63 | XRCC5 (UniProt P13010) | 0.177 (inactive)
64 | TNPO1 (UniProt Q92973) | 0.052 (inactive)
65 | VPS52 (UniProt Q8N1B4) | 0.022 (inactive)
66 | TMEM263 (UniProt Q8WUH6) | -0.019 (inactive)
67 | USP25 isoform 3 (UniProt Q9UHP3) | 0.036 (inactive)
68 | VPS50 (UniProt Q96JG6) | 0.01 (inactive)
69 | UBAP1 isoform 4 (UniProt Q9NZ09) | 0.399 (inactive)
70 | TNPO2 (UniProt O14787) | 0.077 (inactive)
71 | VPS18 (UniProt Q9P253) | 0.009 (inactive)
72 | TRIM28 (UniProt Q13263) | 0.13 (inactive)
